# The whole screen tested about 370,000 compounds, of which about 3,100 (0.84%) were called active. This excerpt belongs to a sample that is enriched for actives. Values without a mark were called inactive.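 The calls were made as follows: active = inhibition above the mean of compounds lying between control limits plus 3 SD, set per campaign (cut at about 8.5% in these data); inactive = the rest.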
# Target: Disintegrin and metalloproteinase domain-containing protein 17 (Homo sapiens) (UniProt P78536)
# Sequence (P78536 215-824 limits assumed): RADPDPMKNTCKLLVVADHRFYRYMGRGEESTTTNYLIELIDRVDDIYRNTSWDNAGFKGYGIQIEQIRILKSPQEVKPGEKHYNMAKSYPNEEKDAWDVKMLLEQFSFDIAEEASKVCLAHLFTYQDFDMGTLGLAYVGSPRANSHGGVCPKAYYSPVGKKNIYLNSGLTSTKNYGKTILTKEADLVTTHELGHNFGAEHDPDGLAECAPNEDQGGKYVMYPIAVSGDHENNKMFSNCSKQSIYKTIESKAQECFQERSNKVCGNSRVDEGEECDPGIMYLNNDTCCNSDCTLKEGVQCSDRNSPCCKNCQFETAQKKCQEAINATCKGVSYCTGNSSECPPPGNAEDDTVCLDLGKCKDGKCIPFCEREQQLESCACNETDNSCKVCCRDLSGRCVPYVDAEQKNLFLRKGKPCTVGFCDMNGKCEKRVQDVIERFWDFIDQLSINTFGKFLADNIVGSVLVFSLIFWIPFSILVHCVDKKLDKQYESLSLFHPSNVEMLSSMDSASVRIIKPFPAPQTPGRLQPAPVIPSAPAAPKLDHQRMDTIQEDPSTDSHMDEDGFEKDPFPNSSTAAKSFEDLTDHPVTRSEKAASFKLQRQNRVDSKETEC
# Assay: ADAM17 inhibitors, primary screen, biochemical, QFRET (AID 720648);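 also: 0% = DMSO-only wells as the low control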
# Details: recombinant ADAM17, EDANS/DABCYL FRET peptide cleavage; at 6.95 µM; stronger effect = higher value
row,SMILES,inhibition
1,Nn1c(SCC(=O)N2c3ccccc3Sc3ccccc32)nnc1-c1n[nH]c2c1CCC2,5.84%
2,O=C(OCC#CCSc1nnc(-c2ccco2)o1)c1ccc(F)cc1,-3.45%
3,CC(=O)OC12CCCN(C1)/C(=C/c1ccncc1)C2 (configuration not stated),-1.16%
4,COc1cccc(Cn2cc(COC(=O)Nc3ccc(F)cc3)nn2)c1,-1.05%
5,CCC(=O)OCc1c(C(F)(F)F)nn(C)c1Oc1cccc(C(F)(F)F)c1,-2.77%
6,Cc1ccc(C(=O)NC23CC4CC(CC(C4)C2)C3)c(Cl)c1,-1.94%
7,O=C1[C@H]2[C@@H](c3ccc(C(F)(F)F)cc3)N[C@]3(CCCN(Cc4ccc(Br)cc4)C3=O)[C@H]2C(=O)N1Cc1ccccc1,13.7% (active)
8,CCOC(=O)[C@@]12CN(C(=O)OC(C)(C)C)CC=C1N(Cc1ccc(OC)cc1)C(=O)[C@H]2CC(=O)NCc1ccc(OC)c(OC)c1,1.15%
9,CN1C[C@]2(C=C3CCCCC3n3c(=O)n(-c4ccccc4)c(=O)n32)N=C1NC(=O)c1ccccc1 (some centres not stated),-0.93%
10,O=[N+]([O-])c1cc(S(=O)(=O)NCCc2ccccn2)ccc1Cl,0.55%
11,O=C(Nc1cc(Cl)cc(Cl)c1)OCCN1CCCC12CCC(c1ccccc1)CC2 (configuration not stated),1.56%
12,O=C1[C@H]2[C@@H](c3ccc(C(F)(F)F)cc3)N[C@]3(CCCN(Cc4ccc(Cl)cc4)C3=O)[C@H]2C(=O)N1Cc1ccccc1,6.3%
13,Cc1ccc(OCCOc2cccc(/C=N/NC(N)=O)c2)cc1,-1.45%
14,COc1ccc(C(CNC(=O)c2ccc(S(=O)(=O)Nc3ccccc3C)cc2)N2CCOCC2)cc1 (configuration not stated),-1.54%
15,CCCCC(=O)NNC(=S)NC(=O)C(c1ccccc1)c1ccccc1,1.95%
16,C[C@H]1CN([C@@H](C)CO)C(=O)c2cc(-c3cccc(F)c3)cnc2O[C@@H]1CN(C)S(C)(=O)=O,1.1%
17,COC(=O)[C@]12C[C@H](CC(=O)N3CCOCC3)C(=O)N(Cc3ccc(Cl)cc3Cl)C1=C[C@H](C(C)C)O[C@@H]2C1CC1,-2%
18,NNC(=O)C1CCCn2c1nc1sc3c(c1c2=O)CCCC3 (configuration not stated),11.2% (active)
19,Cc1ccc(C(=O)NCC(=O)O)s1,3.71%
20,COc1ccc(CN(C(=O)c2cccs2)c2nccs2)cc1OC,0.3%
21,CC(=O)Nc1ccc(C(=O)CSc2nnc(Cc3ccccc3)o2)cc1,2.43%

row,SMILES,inhibition
1,O=C(c1cccc(C(F)(F)F)c1)N1CC[C@H]2[C@H](CCCN2Cc2cc(F)cc(F)c2)C1,-0.58%
2,CCOc1ccc(-c2n[nH]c(=S)n2/N=C/c2cc3c(cc2[N+](=O)[O-])OCO3)cc1,-4.26%
3,CNC(=O)c1[nH]cnc1C(=O)N[C@@H](CC(C)C)C(=O)OCc1ccccc1,1.89%
4,COc1ccc(Cl)cc1NC(=O)COC(=O)C(CC(C)C)N1C(=O)C2CC=CCC2C1=O (configuration not stated),18.9% (active)
5,COC1=C[C@H](C(=O)NCCNC(C)=O)[C@H](C)[C@@H](c2ccccc2)CC1=O,-1.19%
6,O=C(COC(=O)CCc1nc2ccccc2c(=O)[nH]1)Nc1ccc(N2CCOCC2)cc1,-2.52%
7,C=CCC[C@@H](Cc1ccc(F)cc1)C(=O)O[C@H](CNC(=O)[C@H](CC=C)CC(=O)N(CCO)Cc1ccccc1)c1ccccc1,13.4% (active)
8,COc1ccc(-n2c(SCC(=O)Nc3ccccc3-c3ccccc3)nnc2-c2cccnc2)cc1,-1.39%
9,O=C(NCc1ccco1)C1CCCN(S(=O)(=O)c2ccc(Cl)s2)C1 (configuration not stated),-1.38%
10,COc1cccc(CNc2ncc(-c3ccccc3)n2C)c1,5.33%
11,C[C@H](NC(=O)c1nc[nH]c1C(=O)NCC(=O)OC(C)(C)C)c1ccccc1,-0.12%
12,COC(=O)[C@]12C[C@H](CC(=O)NCCc3ccccc3OC)C(=O)N(Cc3ccco3)C1=C[C@H](C(C)C)O[C@@H]2C1CC1,-2.62%
13,COC(C(=O)Nc1ccc(S(=O)(=O)Nc2ccc(C)c(C)c2)cc1)c1ccccc1 (configuration not stated),9.01% (active)
14,COC(=O)[C@@]12CCCCC=C1N(CCc1ccc(Cl)cc1)C(=O)[C@H]2CC(=O)NCc1ccc(OC)c(OC)c1,-0.2%
15,CCOc1ccc(-n2c(SCC(=O)Nc3cc(C)c(NC(=O)c4ccccc4)cc3OC)nnc2-c2cccc(Cl)c2)cc1,6.75%
16,Cc1ccc(C2CC(c3cccc(NS(C)(=O)=O)c3)=NN2S(C)(=O)=O)cc1 (configuration not stated),-2.2%
17,O=C(Cc1ncc(C(F)(F)F)cc1Cl)Nc1cccc(Br)c1,10.2% (active)
18,COC(=O)[C@H](C(C)C)N(CCCc1cn(Cc2ccccc2)nn1)S(=O)(=O)c1ccc(F)cc1Br,2.02%
19,Cc1cc(NC(=O)CN2C(=O)NC(CCc3ccccc3)C2=O)no1 (configuration not stated),-0.8%
20,O=S1(=O)c2ccc(N3CCN(Cc4ccccc4F)CC3)cc2Oc2ccccc2CN1Cc1cn(Cc2ccc(Cl)cc2)nn1,7.88%
21,O=C(NCCCc1ccccc1)[C@H](Cc1ccccc1)NC1(C(=O)NCCc2c[nH]c3ccccc23)CCC1,3.66%

row,SMILES,inhibition
1,O=C(CCCCCN1C(=O)C2C3C=CC(C3)C2C1=O)Nc1ccccc1 (configuration not stated),4.34%
2,COc1ccc(NS(=O)(=O)c2ccc(C)c(C(=O)NCC(c3cccs3)N3CCOCC3)c2)cc1 (configuration not stated),-1.97%
3,N#Cc1cccc(C(=O)NCC2CCN(C(=O)C(=O)c3cc4ccccc4o3)CC2)c1,-3.28%
4,CC(c1c[nH]c2ccccc12)c1c(-c2ccccc2)n(C)c2ccccc12 (configuration not stated),-2.38%
5,CCN(c1ccc(NC(=O)COC(=O)CCc2nc3ccccc3n2-c2ccccc2)cc1)C(C)C,4.08%
6,O=C(OCc1ccc(-c2ccccc2)cc1)c1cccc(O)c1,9.14% (active)
7,CC(C)N1CCCCC(NC(=O)C(C)(C)C)C1=O (configuration not stated),-2.39%
8,O=C(NCc1ccccc1)C1=C[C@@H](c2ccc(C(F)(F)F)cc2)C[C@@H](OCc2ccc(CO)cc2)O1,10.7% (active)
9,COc1cccc(N(C)C(=O)[C@@H](C)[C@@H](O)c2ccc3ccccc3c2)c1,-0.07%
10,CC(C)c1ccc(S(=O)(=O)N2CCN(C(C)C(=O)NC3CCCC3)CC2)cc1 (configuration not stated),0.12%
11,Cc1ccc(-n2c(SCC(=O)Nc3ccc(S(=O)(=O)Nc4nccs4)cc3)nnc2-c2cccnc2)cc1,5.12%
12,Cc1cc(C)cc(OCC(=O)O/N=C(\N)Cc2ccc([N+](=O)[O-])cc2)c1,3.53%
13,N#Cc1ccccc1OC[C@@H](O)CN1CCC(C(O)(c2ccccc2)c2ccccc2)CC1,-1.12%
14,Cc1ccc(Cn2cc(CN3[C@@H](C)COc4cc(Br)ccc4S3(=O)=O)nn2)cc1,-2.3%
15,COc1cccc(CSc2nnc(-c3cccnc3)n2Cc2ccccc2)c1,-1.8%
16,Cc1cc(C)cc(NC(=S)NCCc2c[nH]c3ccccc23)c1,16.1% (active)
17,O=C1CC(c2ccc3c(c2)OCO3)N=C2N(CC3CC3)C/C(=C/c3ccccc3)N12 (configuration not stated),-2.87%
18,Cc1ccc(-n2c(SCC(=O)Nc3ccc(S(=O)(=O)Nc4nccs4)cc3)nnc2-c2ccncc2)cc1,-0.27%
19,O=C(CSc1nc(-c2ccccc2)cs1)Nc1cccc([N+](=O)[O-])c1,8.67% (active)
20,O=C(CN1CCCCCC1)Nc1ccc(S(=O)(=O)N2CCCCC2)cc1,-1.57%
21,Cc1cc(NC(=O)CN2C(=O)NC(CC(C)C)C2=O)no1 (configuration not stated),10.8% (active)

row,SMILES,inhibition
1,CC(C)(C)N1C(=O)[C@H]2[C@@H](c3ccc(Br)cc3)N3C(=O)N(c4cccc(Cl)c4)C(=O)[C@@]3(C)[C@H]2C1=O,10% (active)
2,CSCCC(NC(=O)COc1ccccc1)C(=O)N1CCN(c2cccc(C(F)(F)F)c2)CC1 (configuration not stated),0.72%
3,CCCC1CCC2(CCCN2CCOC(=O)NCc2ccccc2)CC1 (configuration not stated),-6.91%
4,COc1cccc(CNC(=O)C2CCCN(c3nc4ccccc4o3)C2)c1OC (configuration not stated),1.62%
5,O=C(CN1CCC(NC(=O)NCc2ccccc2)CC1)Nc1ccc2c(c1)OCCO2,-4.62%
6,C=C(C)C1CC23C(=O)C4(C(=O)c5ccccc5)C[C@@]5(C)CCC(CC2C1(C)C)(C4=O)C35OC (some centres not stated),-2.35%
7,COC(=O)C12C=C3CC(c4ccccc4)=C3C(=O)N1Cc1[nH]c3ccccc3c1C2 (configuration not stated),-5.87%
8,O=C(c1ccccc1)c1ccc(-c2ccccc2C(=O)NC2CCCCN(Cc3ccc(Cl)cc3)C2=O)cc1 (configuration not stated),-0.61%
9,COC(=O)c1c(C)[nH]c(C(=O)/C=C/c2ccc(Cl)cc2)c1C,9.17% (active)
10,O=C(CCNS(=O)(=O)c1ccccc1C(F)(F)F)NCc1ccc2c(c1)OCO2,-0.25%
11,CCOC(=O)c1cccc(NC(=O)CN(c2ccc(C)cc2)S(=O)(=O)c2c(C)noc2C)c1,7.3%
12,CC(=O)c1ccc(Cc2ncc(C(F)(F)F)cc2Cl)s1,-2.56%
13,COC(=O)C1CN(CCc2ccccc2)CCS(=O)(=O)N1Cc1ccc(F)cc1 (configuration not stated),-9.15%
14,O=C(CSc1nnc(-c2cccs2)n1Cc1ccco1)c1ccc2c(c1)OCO2,1.24%
15,FC(F)(F)Oc1ccccc1C(c1nnnn1C1CCCCC1)N1CCN(C/C=C/c2ccccc2)CC1 (configuration not stated),9.77% (active)
16,CCCC[C@H]1C2CC(OC(=O)NCc3ccccc3)C(C2)[C@H]2CCCCN21 (some centres not stated),-10.2%
17,Cc1ccc(Cn2nnc3c(=O)[nH]c(C4CCN(S(=O)(=O)/C=C/c5ccccc5)CC4)nc32)cc1,8.9% (active)
18,O=C(CC1SC(=Nc2ccccc2)N(Cc2ccccn2)C1=O)Nc1cccc(Cl)c1 (configuration not stated),9.62% (active)
19,CCC(c1ccc(NC(=O)OC(C)(C)C)cc1)c1cc(OC)cc(OC)c1 (configuration not stated),3.59%

# Source: PubChem BioAssay AID720648 (The Scripps Research Institute Molecular Screening Center, 2013)
